Measured values taken from the OligoGym collection.

Biological target: METRNL
Assay: pooled miR-30 sensor sort-seq; sequence = guide strand
Details: shRNA
Note: reference of the scale not given here.

Sequence	sensor-assay potency score (higher = more potent)
TACTGGAAGCCTGTGGTCCTCC	-0.709
TTAGTTTGCATTTTACAGCATT	-0.859
TTAACGATGAGAGCACCTGTTG	-1.05
TCGAACGGCGAAGTCGCTGGTG	-0.372
TGAAGCGTGGGGCACAGCCGAG	-1.51
ATAGAGTCTGCTCACGCGCAGG	-1.52
TTTTACAGCATTTCCAATCGGC	0.396
TAACGATGAGAGCACCTGTTGG	-0.773
TAGAGTCTGCTCACGCGCAGGT	0.197
TGAAGGACCTGATGCACACGGT	-0.842
TACATCCTCTGGAAGTCCTTGA	0.329
TGGAAGTCCTTGAAGCGTGGGG	-0.538

Biological target: METTL16
Assay: as above
Details: shRNA

Sequence	sensor-assay potency score (higher = more potent)
TTTCTCTAATTTTCTTCGCTTA	-0.889
TTCTTCGCTTACTTGGTGGTGA	0.819
TTCTTTAAGAGCATCCATCAGG	-0.744
TTCTTCTTTAAGAGCATCCATC	-1.07
TTAACGTTTATCAAACACTTAA	-1.21
TTTGCTTACCTAATTCTGCTTC	0.554
TAAGGCATCGTCCACCTCCTTC	-0.93
TAACAAACTCTAATTCACCTCC	0.296
TGTATTAACAGAACTAGGCGGA	0.503
TTGTCCTTGTATCTATTTCTTG	-1.01
TTATCAAACACTTAAACAGGTA	-0.44
TTTAAGAGCATCCATCAGGAGT	-1.04
